Experimental findings from ChEMBL document CHEMBL3988442, “University of Dundee, Small-Polar-MMV Screening Library” (2021) are described below.

Test [1] addresses T1, Aspartate--tRNA(Asp/Asn) ligase (Mycobacterium tuberculosis (strain ATCC 25618 / H37Rv)) (UniProt P9WFW3).
T1 sequence (whole entry): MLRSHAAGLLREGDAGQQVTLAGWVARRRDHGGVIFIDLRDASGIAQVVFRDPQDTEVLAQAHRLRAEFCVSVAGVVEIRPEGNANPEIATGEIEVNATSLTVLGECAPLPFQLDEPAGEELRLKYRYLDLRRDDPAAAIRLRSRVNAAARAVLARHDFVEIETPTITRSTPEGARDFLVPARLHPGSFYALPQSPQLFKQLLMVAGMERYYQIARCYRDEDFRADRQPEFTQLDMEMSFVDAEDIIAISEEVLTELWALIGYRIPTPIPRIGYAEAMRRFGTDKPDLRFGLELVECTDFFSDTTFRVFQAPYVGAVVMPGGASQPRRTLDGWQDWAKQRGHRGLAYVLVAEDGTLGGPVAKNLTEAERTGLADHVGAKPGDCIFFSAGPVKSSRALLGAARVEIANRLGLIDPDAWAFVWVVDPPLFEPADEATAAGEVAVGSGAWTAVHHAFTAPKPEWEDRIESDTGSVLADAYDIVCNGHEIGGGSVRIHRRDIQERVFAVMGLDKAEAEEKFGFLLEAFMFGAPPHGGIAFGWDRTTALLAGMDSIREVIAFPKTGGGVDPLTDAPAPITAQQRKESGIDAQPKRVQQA
Description: Assay for Asp RNA synthetase-1 from Mycobacterium tuberculosis. In kind it is functional. The arrangement: scale not given: direction of the effect not stated beside the values. Particulars: 30 µM.

Test [2] concerns the target Shiga toxin 2 (Escherichia coli O157:H7) (UniProt P09385+P09386). Description: E. coli 0.157:H7 Shiga Toxin SOP - stx2 screening assay. In kind it is functional. The arrangement: scale not given: direction of the effect not stated beside the values. Particulars: 30 µM.

Each structure is given as a SMILES string.

On to `CCC(=O)N(C)C1CCN(Cc2ncc(C)c(OC)c2C)CC1`, for which the Percent Effect in test [1] was -0.759%; in test [2], -19.9%.
For `CN(Cc1nnc2n1CCC2)C(=O)Cc1ccc2c(c1)OCCO2`, in that order: 4.23% and 18.1%.
For `Cn1nnc2c1C(COCC1CC1)CN(C(=O)Cc1ccsc1)C2` (centres undefined), in that order: -2.73% and -6.94%.
For `COc1cnc(N2CCC(Oc3ccccc3OC)(C(=O)O)CC2)nc1`, in that order: -1.16% and -0.671%.
As to `CC(=O)N(Cc1ncc(C)o1)C1CCN(Cc2cccc(C#N)c2)C1` (centres undefined), the Percent Effect in test [1] was 0.127%; in test [2], 9.86%.
For `CC(C)(C)n1ncc2c1NC(=O)CC2c1ccc(OCC(N)=O)cc1` (centres undefined), in that order: -2.88% and 21.3%.
For `COCCN1C(=O)C[C@H]2[C@H]1CCN2Cc1cccc(C#N)c1`, in that order: -5.22% and -7.15%.
For `Cc1noc(C(C)C)c1C(=O)NS(=O)(=O)c1ccc2c(c1)OCCCO2`, in that order: 2.22% and -0.248%.
With `O=C(c1ccnnc1)N1C[C@H](Oc2cccnc2)[C@H]2OCCC[C@H]21`, the Percent Effect in test [1] was 2.1%; in test [2] it was 3.62%.
Take `CCc1nc(C2CCCN2C(=O)CCCn2cccn2)no1` (centres undefined): the Percent Effect in test [1] was -0.232%; in test [2], -5.5%.
For the compound `O=C(NCCc1cccnc1)N1CCCC1c1ccsc1` (centres undefined), the results for the Percent Effect in test [1] and in test [2] were -2.72% and 1.93%, respectively.
For `Cn1cccc1C(=O)N1CCN(CC2CC2)c2ncccc2C1`, in that order: 2.01% and -11.1%.
For `O=C1C[C@H]2[C@@H](CCN2C(=O)Cc2cccs2)N1Cc1cccnc1`, in that order: -2.94% and -6.22%.
For `Cc1noc(C)c1-c1cncc(C2CCCN2Cc2ccncc2)n1` (centres undefined), in that order: 1.92% and -6.19%.
For the compound `O=C([C@H]1CCCO1)N1CC[C@H](O)[C@@H]1Cc1ccncc1`, the Percent Effect in test [1] is -1.01%; in test [2], 1.58%.
In the case of `COc1c(CNC2CCCc3ccccc32)c(C)nn1C` (centres undefined), the Percent Effect in test [1] is -1%; in test [2] it was 13.6%.
The like results for `CN(Cc1ccco1)C[C@H]1OC[C@@H]2CCN(Cc3cccnc3)C[C@@H]21` were, in that order, 3.55% and -24.2%.
The like results for `COc1ccc(C[C@H]2CN(C(=O)c3ccncc3)CC[C@@H]2OC)cc1` were, in that order, 1.64% and -22.2%.
The like results for `CC(C)c1cc(NC(=O)CN2CCc3cncnc3C2)on1` were, in that order, 2.37% and 5.67%.
Regarding `COCC(c1cccc(C(F)(F)F)c1)N(C)C(=O)c1ccncc1` (centres undefined), the Percent Effect is -1.77% in test [1] and -15.3% in test [2].
For `CN(Cc1cn2c(n1)CN(CC1CC1)CC2)Cc1ccco1`, in that order: 3.75% and -1.46%.
The like results for `Cc1cc(C(=O)N[C@@H]2CCNC[C@H]2O)ccc1Cl` were, in that order, 2.13% and 14.6%.
The like results for `COc1ccc(CN2C[C@@H]3COC[C@]3(COc3cccnc3)C2)cc1` were, in that order, -3.56% and -5.5%.
As to `COc1ccccc1C(=O)N1CC(Cc2nccc3ccn(C)c23)C1`, the Percent Effect in test [1] was -0.878%; in test [2], -11.7%.
The like results for `CCc1nc2n(n1)CC(NCC(=O)Nc1nccs1)CC2` (centres undefined) were, in that order, -2.71% and 2.48%.
The like results for `CCc1cnc2c(c1NCc1ccncc1)c(=O)n(C)c(=O)n2C` were, in that order, -0.949% and -7.71%.
Consider `c1cnc(NCc2cncc3c2CCN(Cc2cccs2)C3)nc1`, for which the Percent Effect in test [1] is 3.81%; in test [2], -9.08%.
Consider `CN(Cc1cn2c(n1)CN(c1ncc(F)cn1)CC2)Cc1ccco1`, for which the Percent Effect was 2.34% in test [1] and -8.28% in test [2].
For `CC(NC(=O)Nc1cccnc1N1CCCC1)c1nncn1C` (centres undefined), in that order: -2.86% and 7.91%.
For `NC(=O)c1cc(C2CCCN(C(=O)CCc3ccsc3)C2)n[nH]1` (centres undefined), in that order: -5.77% and 21.2%.
The like results for `c1cnc(NCc2ncn3c2CN(Cc2cccnc2)CCC3)nc1` were, in that order, -2.66% and -5.14%.
With `CCc1n[nH]c(C2CN(C(=O)c3ccsc3)CCO2)n1` (centres undefined), the Percent Effect in test [1] is -7.75%; in test [2], 21.9%.
Turning to `CC(C)c1csc(C2CCCN(C(=O)c3ncccn3)C2)n1` (centres undefined), the Percent Effect in test [1] was -2.21%; in test [2], -20%.
The like results for `Cc1nn(C)c(C)c1C1CCCN1C(=O)c1cnc2n[nH]c(C)c2c1` (centres undefined) were, in that order, -5.16% and -21.8%.
For `Cn1cc(CN2CCCn3cnc(CN4CCCC4=O)c3C2)cn1`, in that order: 2.39% and -3.11%.
The like results for `CN1C(=O)C[C@@H]2[C@@H]1CCN2S(=O)(=O)Cc1ccccc1` were, in that order, -2.58% and -4.62%.
With `Cc1nc(CO[C@@H]2CN(Cc3cnn(C)c3)[C@@H]3COC[C@@H]32)cs1`, the Percent Effect in test [1] was -6.31%; in test [2] it was -3.46%.
The like results for `c1ccc(-c2nnn3c2COC(CNCC2CCOCC2)C3)cc1` (centres undefined) were, in that order, 2.63% and -21.1%.
For `Cc1n[nH]c(C)c1NC(=O)CN1CCOC(Cn2cccn2)C1` (centres undefined), in that order: -0.605% and 31.6%.
The like results for `COC(=O)c1cc(C(=O)N2CCCCCC2)n(-c2ccccc2)n1` were, in that order, -0.856% and 30.9%.
`O=C(c1cccn1Cc1cccs1)N1CCCC1Cn1cccn1` (centres undefined): the Percent Effect in test [1] was -0.702%; in test [2], 14.5%.
For `CCNC(=O)c1ccnc(NCC2COc3cc(OC)ccc3C2)c1` (centres undefined), in that order: -2.64% and -9.33%.
Regarding `CCc1n[nH]c(C2CN(CCc3ccncc3)CCO2)n1` (centres undefined), the Percent Effect is -1.5% in test [1] and 11.6% in test [2].
The like results for `CC(C)(C)c1nnc(CN2CCN(S(C)(=O)=O)CC2)o1` were, in that order, 1.17% and -26.2%.
For the compound `Cc1ccc(NC(=O)NC(C)c2nc[nH]n2)cc1` (centres undefined), the Percent Effect in test [1] is 4.39%; in test [2] it was 5.92%.
For `CCCC(=O)N1CCC(O)(Cn2c(CC)nc3ccccc3c2=O)CC1`, in that order: 0.164% and 0.775%.
The like results for `Cc1cnn(CC2CN(c3ncnc4ccsc34)CCO2)c1` (centres undefined) were, in that order, -1.51% and -0.262%.
Consider `Cc1nc(CN2CCc3nn(C(C)C)c(=O)cc3C2)oc1C`, for which the Percent Effect in test [1] was 7%; in test [2], 0.318%.
Consider `Cc1nc(C2CCCN2C(=O)c2ccccc2)ncc1C(N)=O` (centres undefined), for which the Percent Effect was -3.02% in test [1] and -6.25% in test [2].
For the compound `Cc1cc(C)n(C2CCCN(C(=O)c3cnc4onc(C)c4c3)C2)n1` (centres undefined), the Percent Effect is -0.75% in test [1] and 15.8% in test [2].
For `COCC1CCN(C(=O)c2cccc(S(=O)(=O)NCC3(C)COC3)c2)C1` (centres undefined), in that order: 5.94% and 10.4%.
For `O=C(c1ccc(Cl)o1)N1CCCN(Cc2cscn2)CC1`, in that order: -7.87% and 6.75%.
